The structures appear in SMILES notation. Hit rate of the full screen: of about 340,000 compounds, about 800 (0.24%) were called active. The list comes from a sample in which actives are over-represented; it also holds similar structures and randomly drawn compounds. Unmarked numbers belong to inactive results.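 How the source made its calls: active means activation above the mean over all tested compounds plus 3 SD (cut at about 30% in these data); inactive means the rest.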

In the assay the target is Troponin I, cardiac muscle (Homo sapiens) + Troponin T, cardiac muscle (Homo sapiens) + Troponin C, slow skeletal and cardiac muscles (Homo sapiens) (UniProt P19429+P45379+P63316). Put plainly: calcium sensitizers of cardiac thin filaments – biochemical, IANBD-TnC fluorescence, EC20 calcium, primary screen (AID 493008).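 Further: rise in fluorescence read as greater calcium sensitivity of cardiac thin filaments.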 The conditions noted are these: IANBD-labeled TnC RTF fluorescence at EC20 calcium; at 7.2 µM; hits give high values.
As for `CCCCC(=O)N/N=C/c1c(O)n(CC)c(=S)n(CC)c1=O`, the activation was 93.2% (active). Turning to `Cn1c(O)c(C=NCCCC(=O)O)c(=O)n(C)c1=O`, the activation is 2.93%. Then `COc1ccccc1N=C1SCCCN1C`, with -2.56%. `O=C(N/N=C/c1c(O)n(Cc2ccccc2)c(=O)[nH]c1=O)c1ccccc1`: the activation was 0.31%. Then `CN1CCc2cc3c(cc2[C@H]1[C@@H]1OC(=O)c2c1ccc1c2OCO1)OCO3`, with 0.04%.

Values taken from PubChem BioAssay AID493008 (The Scripps Research Institute Molecular Screening Center, 2010).
